Source: the supplement of paper PMC8728848
Shown is part of a subset that was picked to be rich in the strongest signals.

Legend:
Assay in all cases: glycan array binding signal (z-score within array); higher = stronger binding
Conditions in all cases: glycan notation: IUPAC condensed, linker removed; mutation: R343K
[1] = target: Fuc(a1-2)Gal
Method in brief: (§1)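 Glycan array binding is given as a within-array Z-score, which can be read as non-binding when negative. The arrays, 3228 of them, came from the Consortium for Functional Glycomics database and were retained only where the protein sequence was available. Z-scores were averaged across arrays of the same protein sequence at different concentrations or buffers and across linkers.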

[2] = target: Fuc(a1-2)Gal(b1-4)GlcNAc(b1-3)Gal(b1-4)GlcNAc(b1-3)Gal(b1-4)GlcNAc
Method in brief: as §1

[3] = target: Fuc(a1-2)[GalNAc(b1-3)]Gal
Method in brief: as §1

[4] = target: Fuc(a1-3)[Gal(b1-4)]GlcNAc(b1-2)Man(a1-6)[Gal(b1-4)GlcNAc(b1-2)Man(a1-3)]Man(b1-4)GlcNAc(b1-4)GlcNAc
Method in brief: as §1

[5] = target: Fuc(a1-3)[Gal(b1-4)]GlcNAc(b1-4)Gal(b1-4)[Fuc(a1-3)]GlcNAc
Method in brief: as §1

[6] = target: Gal(b1-3)GalNAc(b1-3)Gal(a1-4)Gal(b1-4)Glc
Method in brief: as §1

[7] = target: Gal(b1-4)GalNAc(a1-3)[Fuc(a1-2)]Gal(b1-4)GlcNAc
Method in brief: as §1

[8] = target: Gal(b1-4)GlcNAc(a1-6)Gal(b1-4)GlcNAc
Method in brief: as §1

[9] = target: Gal(b1-4)GlcNAc(b1-6)GalNAc
Method in brief: as §1

[10] = target: Gal3S(b1-3)GlcNAc
Method in brief: as §1

[11] = target: Gal3S(b1-3)[Fuc(a1-4)]GlcNAc
Method in brief: as §1

[12] = target: Glc(b1-4)Glc
Method in brief: as §1

[13] = target: GlcA(b1-6)Gal
Method in brief: as §1

[14] = target: GlcNAc(b1-2)Gal(b1-3)GalNAc
Method in brief: as §1

[15] = target: Man(a1-2)Man(a1-3)[Man(a1-2)Man(a1-6)]Man
Method in brief: as §1

[16] = target: Man(a1-2)Man(a1-3)[Man(a1-2)Man(a1-6)]Man(a1-6)[Man(a1-2)Man(a1-2)Man(a1-3)]Man
Method in brief: as §1

[17] = target: Man(a1-2)Man(a1-3)[Man(a1-6)]Man(a1-6)[Man(a1-2)Man(a1-3)]Man(b1-4)GlcNAc(b1-4)GlcNAc
Method in brief: as §1

[18] = target: Man(a1-3)[Man(a1-6)]Man(a1-6)[Man(a1-2)Man(a1-3)]Man(b1-4)GlcNAc(b1-4)GlcNAc
Method in brief: as §1

[19] = target: Man(a1-3)[Man(a1-6)]Man(a1-6)[Man(a1-3)]Man
Method in brief: as §1

[20] = target: Neu5Ac(a2-3)Gal(b1-3)GalNAc(b1-3)Gal(a1-4)Gal(b1-4)Glc
Method in brief: as §1

[21] = target: Neu5Ac(a2-3)Gal(b1-3)GalNAc6S
Method in brief: as §1

[22] = target: Neu5Ac(a2-3)Gal(b1-3)GlcNAc
Method in brief: as §1

[23] = target: Neu5Ac(a2-3)Gal(b1-4)GlcNAc(b1-3)Gal(b1-4)GlcNAc(b1-3)Gal(b1-4)GlcNAc
Method in brief: as §1

[24] = target: Neu5Ac(a2-6)GalNAc(b1-4)GlcNAc
Method in brief: as §1

[25] = target: Neu5Ac9Ac(a2-6)Gal(b1-4)GlcNAc
Method in brief: as §1

[26] = target: Neu5Gc(a2-6)Gal(b1-4)GlcNAc
Method in brief: as §1

B1: Surfactant Protein D (Human); Neck + Carbohydrate Recognition Domain (NCRD) (Homo sapiens) (protein)
chain: MLLFLLSALVLLTQPLGYLEAEMKTYSHRTMPSACTLVMCSSVESGLPGRDRDGREGPRGEKGDPGLPGAAGQAGMPGQAGPVGPKGDNGSVGEPGPKGDTGPSGPPGPPGVPGPAGREGALGKQGNIGPQGKPGPKGEAGPKGEVGAPGMQGSAGARGLAGPKGERGVPGERGVPGNTGAAGSAGAMGPQGSPGARGPPGLKGDKGIPGDKGAKGESGLPDVASLRQQVEALQGQVQHLQAAFSQYKKVELFPNGQSVGEKIFKTAQFVKPFTEAQLLCTQAGGQLASPRSAAENAALQQLVVAKNEAAFLSMTDSKTEGKFTYPTGESLVYSNWAPGEPNDDGGSEDCVEIFTNGKWNDKACGEKRLVVCEF
glycan array binding signal (z-score) [1]: -0.147
glycan array binding signal (z-score) [2]: -0.143
glycan array binding signal (z-score) [3]: -0.145
glycan array binding signal (z-score) [4]: -0.147
glycan array binding signal (z-score) [5]: -0.157
glycan array binding signal (z-score) [6]: -0.147
glycan array binding signal (z-score) [7]: -0.145
glycan array binding signal (z-score) [8]: -0.153
glycan array binding signal (z-score) [9]: -0.151
glycan array binding signal (z-score) [10]: -0.155
glycan array binding signal (z-score) [11]: -0.153
glycan array binding signal (z-score) [12]: -0.153
glycan array binding signal (z-score) [13]: -0.146
glycan array binding signal (z-score) [14]: -0.159
glycan array binding signal (z-score) [15]: 5.42
glycan array binding signal (z-score) [16]: 10.9
glycan array binding signal (z-score) [17]: 5.1
glycan array binding signal (z-score) [18]: 7.96
glycan array binding signal (z-score) [19]: 5.92
glycan array binding signal (z-score) [20]: -0.155
glycan array binding signal (z-score) [21]: -0.156
glycan array binding signal (z-score) [22]: -0.142
glycan array binding signal (z-score) [23]: -0.143
glycan array binding signal (z-score) [24]: -0.155
glycan array binding signal (z-score) [25]: -0.15
glycan array binding signal (z-score) [26]: -0.155
